Data as given in the antibiotic and cytotoxicity screens of Wong et al. (2023).
Screen size: about 39,000 compounds; about 3,300 (8.5%) were called active. The full list was thinned out, with actives kept by preference.

What follows are compounds tested on HepG2 (assay: cytotoxicity call (relative viability < 0.9)). Settings: 10 µM.

| SMILES | cytotoxicity call |
| --- | --- |
| C[C@@H]1CN([C@@H](C)CO)C(=O)c2cc(C#CC3CC3)cnc2O[C@H]1CN(C)S(=O)(=O)c1cccc(F)c1 | inactive |
| CC(=O)N(O)CCCCCNC(=O)CC(O)(CC(=O)NCCCCCN(O)C(C)=O)C(=O)O | inactive |
| COCCNC(=O)C[C@@H]1CC[C@H]2[C@@H](COC[C@H](O)CN2C(=O)Nc2ccc3c(c2)OCO3)O1 | inactive |
| CC(=O)OC[C@H]1O[C@@H](n2ccc(=O)[nH]c2=O)[C@H](OC(C)=O)[C@@H]1OC(C)=O | inactive |
| C[C@@H]1CN([C@H](C)CO)C(=O)c2cccc(NS(C)(=O)=O)c2O[C@@H]1CN(C)S(=O)(=O)c1cccs1 | inactive |
| C[C@@H]1CN([C@H](C)CN(C)C)C(=O)c2cc(NC(=O)Cc3cn(C)c4ccccc34)ccc2O[C@H]1CN(C)S(=O)(=O)c1ccc(Cl)cc1 | active |
| C[C@H]1CN([C@@H](C)CO)C(=O)c2cc(NC(=O)CCCN(C)C)ccc2O[C@H]1CN(C)Cc1ccc(Oc2ccccc2)cc1 | active |
| C[C@@H]1[C@@H]([Si](C)(C)F)[C@H](CC(=O)N2Cc3ccccc3C[C@H]2CO)O[C@@]12C(=O)N(c1ccccc1)c1ccccc12 | inactive |
| CC(C)NC(=O)N(C)C[C@H]1OCCCC[C@H](C)Oc2ccc(NC(=O)Nc3cccc4ccccc34)cc2C(=O)N([C@H](C)CO)C[C@@H]1C | inactive |
| Nc1ncnc2c([C@@H]3N[C@H](CO)[C@@H](O)[C@H]3O)c[nH]c12 | inactive |
| C[C@H](CO)N1C[C@H](C)[C@H](CN(C)Cc2ccccc2)OCCCC[C@H](C)Oc2ccc(NC(=O)NC3CCCCC3)cc2C1=O | inactive |
| C[C@@H]1CCCCO[C@@H](CN(C)C(=O)NC2CCCCC2)[C@H](C)CN([C@H](C)CO)C(=O)c2cc(NS(=O)(=O)c3ccc(Cl)cc3)ccc2O1 | inactive |
| C[C@H]1CN([C@@H](C)CO)C(=O)c2cc(NC(=O)C3CC3)ccc2O[C@H]1CN(C)S(=O)(=O)c1cccs1 | inactive |
| COc1ccc(CN(C)C[C@@H]2OCCCC[C@@H](C)Oc3ccc(NC(=O)C4CCCCC4)cc3C(=O)N([C@H](C)CO)C[C@@H]2C)cc1 | inactive |
| CCS(=O)(=O)N1CCc2ccc(N)cc2C1 | inactive |
| O=C(N[C@H](c1ccc2ccccc2n1)c1cccs1)C1CCN(Cc2cccc(C(F)(F)F)c2)CC1 | inactive |
| Oc1ccc(O)cc1 | active |
| C[C@@H]1CN([C@H](C)CO)C(=O)c2cc(-c3cncnc3)cnc2O[C@@H]1CN(C)C(=O)Nc1ccc2c(c1)OCO2 | inactive |
| COc1ccc(S(=O)(=O)N(C)C[C@H]2Oc3ccc(NC(=O)CCC(F)(F)F)cc3CC(=O)N([C@H](C)CO)C[C@H]2C)cc1 | inactive |
| COCC(=O)N(C)C[C@@H]1Oc2cc(-c3ccc(C#N)cc3)ccc2S(=O)(=O)N([C@@H](C)CO)C[C@H]1C | inactive |
| Cc1noc(C)c1S(=O)(=O)N(C)C[C@H]1OCCCC[C@@H](C)Oc2ccc(N(C)C)cc2C(=O)N([C@H](C)CO)C[C@@H]1C | inactive |
| C[C@H](CO)N1C[C@H](C)[C@@H](CN(C)C(=O)Nc2ccccc2)Oc2ccc(NC(=O)Cn3cnnn3)cc2C1=O | inactive |

| SMILES | cytotoxicity call |
| --- | --- |
| C[C@@H]1CCCCO[C@@H](CN(C)Cc2ccncc2)[C@@H](C)CN([C@H](C)CO)C(=O)c2cc(NC(=O)Nc3ccc(C(F)(F)F)cc3)ccc2O1 | active |
| COc1ccccc1C(=O)Nc1ccc2c(c1)C(=O)N(C)[C@H]1CC[C@@H](CC(=O)NCCc3ccncc3)O[C@H]1CO2 | inactive |
| C[C@](N)(Cc1ccc(O)c(O)c1)C(=O)O | active |
| CC(=O)Oc1ccc(C(c2ccc(OC(C)=O)cc2)c2ccccn2)cc1 | inactive |
| NC[C@H]1OB(O)c2c(OCCO)ccc(Cl)c21 | inactive |
| C[C@@H]1CCCCO[C@@H](CN(C)C(=O)C2CCCCC2)[C@H](C)CN([C@H](C)CO)C(=O)c2cc(NC(=O)c3ccccc3)ccc2O1 | inactive |
| Cc1ccc(S(=O)(=O)Nc2ccc3c(c2)C(=O)N([C@H](C)CO)C[C@@H](C)[C@@H](CN(C)Cc2ccc(Cl)c(Cl)c2)OCCCC[C@H](C)O3)cc1 | inactive |
| Cc1noc(C)c1NC(=O)Nc1ccc2c(c1)C(=O)N([C@@H](C)CO)C[C@@H](C)[C@H](CN(C)C(=O)Nc1ccc3c(c1)OCO3)OCCCC[C@H](C)O2 | inactive |
| C[C@@H]1CN([C@H](C)CO)C(=O)c2cc(NC(=O)CCCN(C)C)ccc2O[C@@H](C)CCCCO[C@H]1CN(C)CC1CCCCC1 | inactive |
| COc1ccc(NC(=O)Nc2cccc3c2O[C@@H](CN(C)Cc2ccc(-c4ccccc4)cc2)[C@@H](C)CN([C@H](C)CO)C3=O)cc1 | inactive |
| Cc1noc(C)c1S(=O)(=O)Nc1ccc2c(c1)CC(=O)N([C@H](C)CO)C[C@@H](C)[C@@H](CN(C)CC1CC1)O2 | inactive |
| C[C@@H]1CN([C@H](C)CO)C(=O)c2cccc(NC(=O)Nc3cccc4ccccc34)c2O[C@@H]1CN(C)Cc1ccc(Oc2ccccc2)cc1 | inactive |
| Cc1cccc(/C=C2\CS/C(=C\c3cccc(C)c3)C2=O)c1 | inactive |
| NCCCC[C@@H](N)C(=O)N[C@@H](Cc1ccc(O)cc1)C(=O)N[C@@H](CCCCN)C(=O)O | inactive |
| C[C@@H]1CN([C@H](C)CO)C(=O)c2c(c3ccccc3n2C)-c2ccccc2CO[C@@H]1CN(C)Cc1ccc(O)cc1 | inactive |
| CC(C)C#Cc1ccc2c(c1)O[C@@H](CN(C)C(=O)Cc1ccccn1)[C@@H](C)CN([C@@H](C)CO)S2(=O)=O | inactive |
| C[C@@H]1CCCCO[C@@H](CN(C)Cc2ccc3c(c2)OCO3)[C@H](C)CN([C@@H](C)CO)C(=O)c2cc(NC(=O)Nc3cccc4ccccc34)ccc2O1 | inactive |
| COc1ccc(S(=O)(=O)N(C)C[C@H]2Oc3c(cccc3N(C)C)C(=O)N([C@H](C)CO)C[C@@H]2C)cc1 | inactive |
| C[C@@H]1CN([C@@H](C)CO)C(=O)c2cccc(NS(=O)(=O)c3cccs3)c2O[C@@H]1CN(C)Cc1ccc(-c2ccccc2)cc1 | active |
| C[C@@H]1CN([C@H](C)CO)C(=O)c2cc(NC(=O)Nc3cccc4ccccc34)ccc2O[C@@H](C)CCCCO[C@@H]1CN(C)CC1CCCCC1 | active |
| C[C@@H]1CN([C@@H](C)CO)C(=O)c2cc(NC(=O)Nc3cccc4ccccc34)ccc2O[C@@H]1CN(C)Cc1ccccc1 | active |
| C[C@@H]1CCCCO[C@H](CN(C)C(=O)Nc2ccc(C(F)(F)F)cc2)[C@H](C)CN([C@@H](C)CO)C(=O)c2cc(NC(=O)c3ccccc3)ccc2O1 | inactive |

| SMILES | cytotoxicity call |
| --- | --- |
| NC(=O)OCC(COC(N)=O)c1ccccc1 | inactive |
| Cc1ccc(S(=O)(=O)Nc2ccc3c(c2)C(=O)N([C@@H](C)CO)C[C@@H](C)[C@@H](CN(C)S(=O)(=O)c2c(C)noc2C)O3)cc1 | inactive |
| C[C@H](CO)N1C[C@H](C)[C@@H](CN(C)C(=O)Nc2ccc(C(F)(F)F)cc2)OCCCC[C@H](C)Oc2ccc(NS(=O)(=O)c3cccs3)cc2C1=O | active |
| O=C(N[C@H](c1ccc(Cl)cc1)c1cnccn1)C1CCN(Cc2ccc(Oc3ccccc3)cc2)CC1 | active |
| C[C@H](CO)N1C[C@H](C)[C@@H](CN(C)Cc2ccc(Cl)c(Cl)c2)OCCCC[C@H](C)Oc2ccc(NS(=O)(=O)c3ccc(Cl)cc3)cc2C1=O | inactive |
| Cc1ccc(S(=O)(=O)Nc2ccc3c(c2)CC(=O)N([C@H](C)CO)C[C@H](C)[C@@H](CN(C)S(=O)(=O)c2cccs2)O3)cc1 | inactive |
| Cc1ccc(S(=O)(=O)N2C[C@@H](O)COC[C@H]3O[C@H](CC(=O)NCc4ccc(C(F)(F)F)cc4)CC[C@@H]32)cc1 | inactive |
| Cc1ccc(S(=O)(=O)Nc2ccc3c(c2)CC(=O)N([C@@H](C)CO)C[C@@H](C)[C@H](CN(C)Cc2ccc(-c4ccccc4)cc2)O3)cc1 | inactive |
| Nc1cc(F)ccc1CO | inactive |
| C[C@H](CO)N1C[C@H](C)[C@H](CN(C)S(=O)(=O)c2cccs2)Oc2ccc(NS(=O)(=O)c3ccccc3)cc2CC1=O | inactive |
| C=CCC[C@H](Cc1ccc(F)cc1)C(=O)O[C@@H](CNC(=O)[C@@H](CC=C)CC(=O)N[C@H](CO)Cc1ccccc1)c1ccccc1 | inactive |
| C[C@@H]1CN([C@H](C)CO)C(=O)c2cc(NC(=O)CCCCCC(=O)Nc3ccccc3N)ccc2O[C@H]1CN(C)C(=O)Nc1ccc(C(F)(F)F)cc1 | inactive |
| COc1ccc(NC(=O)Nc2ccc3c(c2)C(=O)N([C@H](C)CO)C[C@@H](C)[C@@H](CN(C)S(=O)(=O)c2ccccc2)OCCCC[C@H](C)O3)cc1 | inactive |
| CCS(=O)(=O)N1CC[C@]2(CC1)CN([C@@H](CO)c1c2c2ccc(cc2n1C)OC)C(=O)Nc1c(noc1C)C | inactive |
| C[C@@H]1CN([C@@H](C)CO)C(=O)c2cc(NC(=O)Nc3cccc4ccccc34)ccc2O[C@@H](C)CCCCO[C@H]1CN(C)CC1CC1 | inactive |
| C[C@@H]1CCCCO[C@@H](CN(C)Cc2ccccc2)[C@H](C)CN([C@H](C)CO)C(=O)c2cc(NC(=O)c3ccccc3)ccc2O1 | inactive |
| C[C@@H]1CN([C@@H](C)CO)C(=O)c2cc(NC(=O)Nc3ccc(C(F)(F)F)cc3)ccc2O[C@@H]1CN(C)Cc1ccc(-c2ccccc2)cc1 | active |
| CS(=O)(=O)CCNCc1nc(-c2ccc3ncnc(Nc4ccc(OCc5cccc(F)c5)c(Cl)c4)c3c2)cs1 | inactive |
| COc1ccc(S(=O)(=O)Nc2ccc3c(c2)CC(=O)N([C@H](C)CO)C[C@@H](C)[C@@H](CN(C)Cc2ccc(Cl)c(Cl)c2)O3)cc1 | active |
| C[C@H](CO)N1C[C@H](C)[C@H](CN(C)C(=O)Nc2ccc(C(F)(F)F)cc2)Oc2ccc(NC(=O)Nc3ccc(F)cc3)cc2CC1=O | inactive |
| C[C@H]1CN([C@@H](C)CO)C(=O)c2cccc(NC(=O)Nc3ccc(C(F)(F)F)cc3)c2O[C@@H]1CN(C)Cc1ccc(Cl)c(Cl)c1 | active |
